Laboratory results as given in PubChem BioAssay (EPA / NIEHS).
Inconclusive results are not listed. Activity calls are given as the source filed them. The calls were made as follows, unless noted: active = hit-call score of the fitted dose curve at least 0.9, where 1 is the maximum; inactive = score below 0.9.

Experiments:
[1] = ATG_PBREM_CIS: Attagene CIS-FACTORIAL HepG2 Assay for human Phenobarbital-responsive Enhancer Module (PBREM) (AID 2282955); settings: HepG2 PBREM cis-reporter, Attagene multiplexed transcription; actives raise or lower the signal
Summary of the method: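 Fluorescence of labelled reporter cDNA fragments, resolved by capillary electrophoresis, gives mRNA induction in transfected HepG2 cells treated for 24 h; DMSO serves as negative control and baseline.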

[2] = target: Paired box protein Pax-6 (Homo sapiens) (UniProt P26367); test: ATG_Pax6_CIS: Attagene CIS-FACTORIAL HepG2 Assay for human Paired Box 6 (PAX6) (AID 2282956); settings: HepG2 CIS-FACTORIAL PAX6 reporter transcription, RNA readout; actives raise or lower the signal
Paired box protein Pax-6 (Homo sapiens), sequence (P26367 whole entry, looked up): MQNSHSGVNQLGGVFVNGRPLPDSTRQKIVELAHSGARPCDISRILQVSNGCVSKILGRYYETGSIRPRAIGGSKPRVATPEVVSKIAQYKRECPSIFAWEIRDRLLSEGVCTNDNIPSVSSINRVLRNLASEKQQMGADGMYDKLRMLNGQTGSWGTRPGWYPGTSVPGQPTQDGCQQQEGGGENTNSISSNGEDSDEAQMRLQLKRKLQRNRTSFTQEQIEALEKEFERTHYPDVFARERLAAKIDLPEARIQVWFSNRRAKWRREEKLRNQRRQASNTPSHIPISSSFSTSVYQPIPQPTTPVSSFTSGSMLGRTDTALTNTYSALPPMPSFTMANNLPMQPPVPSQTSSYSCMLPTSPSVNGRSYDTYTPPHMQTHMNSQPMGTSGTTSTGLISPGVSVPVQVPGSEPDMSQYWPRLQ
Summary of the method: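 Fluorescent RT-PCR products separated by capillary electrophoresis report PAX6-linked promoter mRNA in HepG2 cells 24 h post-dose. Curves fitted bidirectionally, DMSO as negative control.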

[3] = ATG_PXRE_CIS: Attagene CIS-FACTORIAL HepG2 Assay for human Pregnane X Receptor Element (PXRE) (AID 2282957); settings: HepG2 Attagene CIS-FACTORIAL PXRE reporter, mRNA; actives raise or lower the signal
Summary of the method: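 After a 24 h chemical incubation, total RNA from transfected HepG2 cells was reverse-transcribed and reporter cDNA amplified, FAM-labeled, HpaI-digested and sized by capillary electrophoresis. DMSO served as baseline for bidirectional curve fitting.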

[4] = ATG_PPRE_CIS: Attagene CIS-FACTORIAL HepG2 Assay for human Peroxisome Proliferator-activated Response Element (PPRE) (AID 2282958); settings: HepG2 PPRE cis-element reporter, Attagene transcription factor profiling; actives raise or lower the signal
Summary of the method: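 Cells are first transfected transiently with the multiplexed reporter library, then dosed for 24 h. Total RNA is reverse-transcribed, amplified, fluorescently end-labeled and HpaI-cut before capillary electrophoresis; activity is fitted bidirectionally against DMSO controls.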

[5] = ATG_RORE_CIS: Attagene CIS-FACTORIAL HepG2 Assay for human RAR-related Orphan Receptor Element (RORE) (AID 2282959); settings: HepG2 Attagene cis-factorial RORE reporter, mRNA; actives raise or lower the signal
Summary of the method: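 Cells were HepG2 carrying transfected cis-regulated reporter constructs, dosed for 24 hours. Total RNA was reverse-transcribed and reporter cDNA amplified, fluorescently labeled and sized by capillary electrophoresis. Activity was fitted bidirectionally relative to DMSO.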

[6] = ATG_Sox_CIS: Attagene CIS-FACTORIAL HepG2 Assay for human SRY-box transcription factor (SOX) (AID 2282960); settings: HepG2 Attagene cis-factorial SOX reporter, mRNA; actives raise or lower the signal
Summary of the method: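 Transient MRTU transfection of HepG2; 24 h compound incubation; TriZol RNA, oligo(dT) RT, PCR, 6-FAM primer extension, HpaI cut, CE. Bidirectional fit, DMSO = baseline.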

[7] = target: Transcription factor Sp1 (Homo sapiens) (UniProt P08047); test: ATG_Sp1_CIS: Attagene CIS-FACTORIAL HepG2 Assay for human Specificity Protein 1 (Sp1) (AID 2282961); settings: HepG2 Sp1 cis-reporter transcription, actives raise or lower the signal
Transcription factor Sp1 (Homo sapiens), sequence (P08047 whole entry, looked up): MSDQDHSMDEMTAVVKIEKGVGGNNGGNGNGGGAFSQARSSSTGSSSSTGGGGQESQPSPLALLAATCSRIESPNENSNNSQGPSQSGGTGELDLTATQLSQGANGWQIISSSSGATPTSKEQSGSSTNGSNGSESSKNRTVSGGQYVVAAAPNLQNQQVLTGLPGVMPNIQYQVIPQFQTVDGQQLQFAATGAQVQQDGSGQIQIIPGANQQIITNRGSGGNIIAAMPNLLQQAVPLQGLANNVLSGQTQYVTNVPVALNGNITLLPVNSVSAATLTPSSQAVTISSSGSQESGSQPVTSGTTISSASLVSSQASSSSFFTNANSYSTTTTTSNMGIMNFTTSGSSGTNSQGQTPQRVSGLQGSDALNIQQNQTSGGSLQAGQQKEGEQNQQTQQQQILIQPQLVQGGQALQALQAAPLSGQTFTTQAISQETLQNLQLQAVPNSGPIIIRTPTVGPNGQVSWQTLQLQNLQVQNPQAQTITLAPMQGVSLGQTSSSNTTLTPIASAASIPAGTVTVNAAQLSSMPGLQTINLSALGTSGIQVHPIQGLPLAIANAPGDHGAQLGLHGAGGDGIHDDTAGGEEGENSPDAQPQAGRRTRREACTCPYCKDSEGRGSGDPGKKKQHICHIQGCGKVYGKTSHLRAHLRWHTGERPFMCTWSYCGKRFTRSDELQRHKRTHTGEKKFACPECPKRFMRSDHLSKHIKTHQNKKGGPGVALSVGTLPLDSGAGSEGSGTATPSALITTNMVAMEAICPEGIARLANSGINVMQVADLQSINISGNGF
Summary of the method: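 Endogenous Sp1 activity was gauged in human liver HepG2 cells bearing transfected reporter units under a cis-regulating promoter. After 24 h dosing, reporter mRNA was quantified by RT-PCR with capillary electrophoresis, and activity fitted bidirectionally versus DMSO.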

[8] = ATG_SREBP_CIS: Attagene CIS-FACTORIAL HepG2 Assay for human Sterol Regulatory Element Binding (SREBP) (AID 2282962); settings: HepG2 Attagene cis-factorial SREBP reporter, mRNA; actives raise or lower the signal
Summary of the method: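 Endogenous factor activity is measured in HepG2 through multiplexed reporter units under cis-element control. Following a 24 h incubation, reporter transcripts are reverse-transcribed, PCR-amplified and sized by capillary electrophoresis; activity is fitted in both directions relative to DMSO.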

[9] = target: Signal transducer and activator of transcription 3 (Homo sapiens) (UniProt P40763); test: ATG_STAT3_CIS: Attagene CIS-FACTORIAL HepG2 Assay for human Signal Transducer and Activator of Transcription 3 (STAT3) (AID 2282963); settings: HepG2, Attagene cis-factorial STAT3 reporter transcription; actives raise or lower the signal
Signal transducer and activator of transcription 3 (Homo sapiens), sequence (P40763 whole entry, looked up, the tested form may be a part): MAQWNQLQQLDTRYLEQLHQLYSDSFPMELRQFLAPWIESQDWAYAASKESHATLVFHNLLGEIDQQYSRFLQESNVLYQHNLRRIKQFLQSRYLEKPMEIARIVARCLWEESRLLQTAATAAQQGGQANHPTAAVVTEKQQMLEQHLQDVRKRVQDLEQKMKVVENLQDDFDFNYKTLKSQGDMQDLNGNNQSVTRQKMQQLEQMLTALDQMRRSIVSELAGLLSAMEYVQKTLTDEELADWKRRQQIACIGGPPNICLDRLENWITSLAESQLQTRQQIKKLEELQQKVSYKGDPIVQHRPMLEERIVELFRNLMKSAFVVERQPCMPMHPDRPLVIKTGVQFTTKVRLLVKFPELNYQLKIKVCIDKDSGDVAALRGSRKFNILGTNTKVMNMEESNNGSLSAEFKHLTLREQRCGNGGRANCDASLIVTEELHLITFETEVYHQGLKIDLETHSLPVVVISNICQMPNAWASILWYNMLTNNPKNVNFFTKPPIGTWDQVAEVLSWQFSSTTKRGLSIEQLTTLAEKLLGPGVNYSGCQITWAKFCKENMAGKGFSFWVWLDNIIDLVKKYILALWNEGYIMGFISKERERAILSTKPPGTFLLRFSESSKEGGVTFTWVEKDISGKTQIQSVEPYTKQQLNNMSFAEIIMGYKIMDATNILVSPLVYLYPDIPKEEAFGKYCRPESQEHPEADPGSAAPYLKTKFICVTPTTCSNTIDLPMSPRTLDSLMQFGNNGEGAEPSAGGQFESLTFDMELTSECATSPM
Summary of the method: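 Fluorescence intensity of 6-FAM-labelled reporter fragments, separated by capillary electrophoresis after RT-PCR, gave the signal. Cells were HepG2 transfected with cis-element reporter units and treated 24 h; fitting was bidirectional relative to DMSO.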

[10] = ATG_TA_CIS: Attagene CIS-FACTORIAL HepG2 Assay for human TA Basal Promoter (AID 2282964); settings: HepG2 Attagene CIS-factorial TA basal promoter reporter; actives raise or lower the signal
Summary of the method: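 Read-out: fluorescent reporter-transcript fragments resolved by capillary electrophoresis after RT-PCR and HpaI digestion. Source: HepG2 cells carrying transiently transfected multi-reporter cis constructs, treated 24 h. Endpoint fitted bidirectionally relative to DMSO.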

[11] = ATG_TCF_b_cat_CIS: Attagene CIS-FACTORIAL HepG2 Assay for human T-Cell-Factor with beta-catenin (TCF/b-cat) (AID 2282965); settings: HepG2 TCF/beta-catenin cis-reporter transcription, actives raise or lower the signal
Summary of the method: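 Cells of the HepG2 line carry transiently transfected reporter units whose promoters respond to endogenous factors. Twenty-four hours post-dosing, reporter mRNA induction is measured by fluorescent RT-PCR and capillary electrophoresis, with DMSO as baseline.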

[12] = ATG_TAL_CIS: Attagene CIS-FACTORIAL HepG2 Assay for human TAL Basal Promoter (AID 2282966); settings: HepG2 Attagene cis-factorial TAL promoter reporter; actives raise or lower the signal;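 also: background control endpoint measuring basal TAL promoter reporter mRNA not a specific factor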
Summary of the method: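 Basal-promoter background-control endpoint from a multiplexed HepG2 reporter panel. Cells were exposed 24 h, then reporter mRNA was read by RT-PCR/CE fluorescence and fitted in both directions relative to DMSO.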

[13] = ATG_TGFb_CIS: Attagene CIS-FACTORIAL HepG2 Assay for human Transforming Growth Factor (TGF) (AID 2282967); settings: HepG2 Attagene CIS TGFb reporter, mRNA transcription; actives raise or lower the signal
Summary of the method: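 Transient MRTU transfection of HepG2 (FuGene 6). Dose 24 h. TriZol RNA, oligo(dT) RT, PCR, 6-FAM primer extension, HpaI cut, CE. Bidirectional fit, DMSO = baseline.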

[14] = ATG_VDRE_CIS: Attagene CIS-FACTORIAL HepG2 Assay for human Vitamin D Receptor Element (VDRE) (AID 2282968); settings: HepG2 VDRE cis-reporter transcription, actives raise or lower the signal
Summary of the method: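 Compounds were applied for 24 h to HepG2 cells transfected with promoter-regulated reporter units. Total RNA was reverse-transcribed, and reporter amplicons were fluorescently labelled and sized by capillary electrophoresis.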

[15] = target: Nuclear receptor subfamily 1 group I member 3 (Homo sapiens) (UniProt Q14994); test: ATG_CAR_TRANS: Attagene TRANS-FACTORIAL HepG2 Assay for human Constitutive Androstane Receptor (CAR) (AID 2282969; active = hit-call score of the fitted dose curve at least 0.9, where 1 is the maximum;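 also: activators raise reporter mRNA above DMSO so AC50 marks induction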); settings: HepG2 Attagene TRANS-FACTORIAL CAR reporter
Nuclear receptor subfamily 1 group I member 3 (Homo sapiens), sequence (Q14994 whole entry, looked up, the tested form may be a part): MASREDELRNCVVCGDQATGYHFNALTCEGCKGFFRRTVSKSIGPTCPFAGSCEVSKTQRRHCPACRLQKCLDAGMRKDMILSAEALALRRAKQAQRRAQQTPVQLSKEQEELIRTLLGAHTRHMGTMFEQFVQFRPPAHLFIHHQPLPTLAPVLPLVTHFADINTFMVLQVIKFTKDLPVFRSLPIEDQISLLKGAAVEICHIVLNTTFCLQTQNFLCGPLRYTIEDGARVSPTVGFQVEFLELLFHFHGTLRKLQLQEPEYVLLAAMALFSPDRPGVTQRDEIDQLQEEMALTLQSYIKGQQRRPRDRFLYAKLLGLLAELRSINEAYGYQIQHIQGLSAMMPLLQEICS
Summary of the method: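 Transiently transfected HepG2, multiplex TRANS reporters (CAR-Gal4 chimera driving GAL4-UAS reporter). 24 h dosing. Readout: reporter transcript by RT-PCR + capillary electrophoresis, fluorescence intensity; positive direction vs DMSO.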

[16] = target: X-box-binding protein 1 (Homo sapiens) (UniProt P17861); test: ATG_Xbp1_CIS: Attagene CIS-FACTORIAL HepG2 Assay for human X-box Binding Protein 1 (XBP1) (AID 2282972); settings: HepG2 XBP1 cis-element reporter, Attagene multiplex; actives raise or lower the signal
X-box-binding protein 1 (Homo sapiens), sequence (P17861 whole entry, looked up): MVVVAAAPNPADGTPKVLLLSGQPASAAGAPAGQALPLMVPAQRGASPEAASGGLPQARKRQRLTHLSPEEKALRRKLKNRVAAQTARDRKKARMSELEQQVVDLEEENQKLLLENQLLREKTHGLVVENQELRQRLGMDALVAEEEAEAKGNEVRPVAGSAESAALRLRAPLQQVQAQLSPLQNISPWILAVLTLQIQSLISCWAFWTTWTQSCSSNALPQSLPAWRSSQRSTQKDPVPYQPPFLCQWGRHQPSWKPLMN
Summary of the method: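 Multiplexed cis-reporter readout in transfected HepG2 liver cells. Exposure lasted 24 hours. Activity in either direction was fitted against DMSO as negative control and baseline.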

[17] = target: Androgen receptor (Homo sapiens) (UniProt P10275); test: ATG_AR_TRANS: Attagene TRANS-FACTORIAL HepG2 Assay for human Androgen Receptor (AR) (AID 2282973; active = hit-call score of the fitted dose curve at least 0.9, where 1 is the maximum); settings: HepG2 Attagene TRANS-FACTORIAL AR reporter transcription
Androgen receptor (Homo sapiens), sequence (P10275 whole entry, looked up, the tested form may be a part): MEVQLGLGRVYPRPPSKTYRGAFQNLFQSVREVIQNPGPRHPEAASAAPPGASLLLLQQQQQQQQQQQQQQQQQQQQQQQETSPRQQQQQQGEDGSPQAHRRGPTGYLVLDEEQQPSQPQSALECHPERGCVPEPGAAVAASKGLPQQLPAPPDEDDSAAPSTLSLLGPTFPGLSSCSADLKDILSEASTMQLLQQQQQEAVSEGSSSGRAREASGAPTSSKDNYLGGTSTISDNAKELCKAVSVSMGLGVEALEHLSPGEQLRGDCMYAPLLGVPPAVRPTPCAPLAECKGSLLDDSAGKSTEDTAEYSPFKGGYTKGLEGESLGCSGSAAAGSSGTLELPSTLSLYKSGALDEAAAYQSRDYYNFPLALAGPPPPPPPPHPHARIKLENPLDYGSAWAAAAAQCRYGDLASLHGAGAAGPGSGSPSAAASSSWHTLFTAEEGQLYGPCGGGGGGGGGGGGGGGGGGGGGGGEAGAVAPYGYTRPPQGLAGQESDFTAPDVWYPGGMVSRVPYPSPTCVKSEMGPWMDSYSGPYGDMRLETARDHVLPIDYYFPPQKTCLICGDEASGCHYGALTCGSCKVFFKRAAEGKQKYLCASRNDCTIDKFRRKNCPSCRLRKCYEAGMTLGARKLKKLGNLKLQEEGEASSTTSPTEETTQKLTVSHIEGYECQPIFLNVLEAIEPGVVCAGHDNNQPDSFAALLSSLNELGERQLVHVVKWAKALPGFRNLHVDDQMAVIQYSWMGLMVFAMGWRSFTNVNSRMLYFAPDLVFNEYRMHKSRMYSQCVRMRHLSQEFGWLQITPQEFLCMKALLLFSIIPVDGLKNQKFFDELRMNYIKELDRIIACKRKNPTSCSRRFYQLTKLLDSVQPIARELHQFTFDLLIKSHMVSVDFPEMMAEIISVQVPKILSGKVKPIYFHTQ
Summary of the method: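 HepG2 cells transiently transfected with AR-Gal4 chimera and GAL4-UAS reporter units; chemical exposure 24 h. Reporter mRNA quantified by RT-PCR with fluorescent labelling and capillary electrophoresis; gain-of-signal fitted against DMSO.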

[18] = target: Estrogen receptor (Homo sapiens) (UniProt P03372); test: ATG_ERa_TRANS: Attagene TRANS-FACTORIAL HepG2 Assay for human Estrogen Receptor alpha (ERa) (AID 2282970; active = hit-call score of the fitted dose curve at least 0.9, where 1 is the maximum); settings: HepG2 Attagene TRANS ERa GAL4 reporter, mRNA
Estrogen receptor (Homo sapiens), sequence (P03372 whole entry, looked up, the tested form may be a part): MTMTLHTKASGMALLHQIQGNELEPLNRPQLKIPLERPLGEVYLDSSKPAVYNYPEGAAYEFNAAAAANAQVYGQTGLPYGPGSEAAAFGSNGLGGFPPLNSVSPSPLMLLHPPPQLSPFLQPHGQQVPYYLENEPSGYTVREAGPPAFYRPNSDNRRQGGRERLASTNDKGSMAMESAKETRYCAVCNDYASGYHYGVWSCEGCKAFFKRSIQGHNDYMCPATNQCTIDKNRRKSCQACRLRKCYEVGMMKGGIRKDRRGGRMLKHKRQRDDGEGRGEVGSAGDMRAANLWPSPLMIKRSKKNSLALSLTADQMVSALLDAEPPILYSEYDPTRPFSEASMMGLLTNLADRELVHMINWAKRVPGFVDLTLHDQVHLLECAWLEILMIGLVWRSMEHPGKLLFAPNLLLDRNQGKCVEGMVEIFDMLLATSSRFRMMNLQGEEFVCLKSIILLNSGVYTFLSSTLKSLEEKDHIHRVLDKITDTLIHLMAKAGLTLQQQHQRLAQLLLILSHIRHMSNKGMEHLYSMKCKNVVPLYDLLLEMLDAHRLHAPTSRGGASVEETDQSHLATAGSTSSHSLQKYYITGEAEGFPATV
Summary of the method: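 Gal4-fusion ERa transactivation, measured as reporter transcript level in transiently transfected HepG2 cells. Exposure 24 h; RT-PCR plus capillary electrophoresis with fluorescence detection.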

[19] = ATG_M_19_TRANS: Attagene TRANS-FACTORIAL HepG2 Assay for M19 Transcription Factor (Internal Marker) (AID 2282974; active = hit-call score of the fitted dose curve at least 0.9, where 1 is the maximum); settings: HepG2 Attagene TRANS-FACTORIAL M19 internal marker reporter
Summary of the method: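 Cells: human HepG2, transiently transfected with multiplexed reporter transcription units. Exposure: 24 h. Detection: RT-PCR of reporter mRNA with capillary electrophoresis. Analysis: gain-of-signal vs DMSO.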

Measured: AC50

COCc1cnc(C2=NC(C)(C(C)C)C(=O)N2)c(C(=O)O)c1 (stereo unspecified)
not listed: [18] | [19]
inactive: all other assays above

CCN(CC)C(=O)C(C)Oc1cccc2ccccc12 (stereo unspecified)
active: [1] 0.949 µM | [3] 0.163 µM | [4] 50 µM | [5] 28 µM | [8] 28.8 µM | [18] 29.8 µM
not listed: [14] | [17]
inactive: all other assays above

CC(C)=CC1C(C(=O)OCc2coc(Cc3ccccc3)c2)C1(C)C (stereo unspecified)
active: [1] 14.6 µM | [3] 5.63 µM | [4] 11.2 µM | [14] 14.5 µM | [18] 19.6 µM
not listed: [2] | [17]
inactive: all other assays above
